This is an account of results in PubChem BioAssay (NCATS).

Results filed as inconclusive are left out. Active and inactive are the calls of the source. Calls come from the whole dose curve; as a rule, active = well fitted curve in the direction sought with a large enough effect; inconclusive = small, poorly fitted or top-dose-only effect, or another doubt; inactive = no such curve, though single readings can be large; an effect the other way counts as inactive or inconclusive.

A short description of test [1]: qHTS of pediatric cancer cell lines to identify multiple opportunities for drug repurposing: Primary screen for MG 63 (6-TG R) cells (AID 1347105). Note: nearly all actives have a fitted effect of over 50% in size. Note: potency is the fitted concentration of half-maximal effect. Summed up: (§1)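 CRCs from 8- or 11-point titrations (lowest final 0.59 nM NPC, 0.78 nM MIPE). Cell viability: CellTiter-Glo after 48 h incubation, 15 min room-temperature development, luminescence imaging.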
A general note: Quantitative high-throughput screening tests each substance at several concentrations.

Test [2] can be described thus: qHTS of pediatric cancer cell lines to identify multiple opportunities for drug repurposing: Primary screen for control Hh wild type fibroblast cells (AID 1347106).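 Note: series mostly up to about 46 µM; a drop in luminescence marks cytotoxicity and a rise apparent proliferation; nearly all actives have a fitted effect of over 55% in size.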 A digest of the protocol: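 Viability after 48 h compound treatment at 37C, 500-1,000 cells/well, read as ATP luminescence with CellTiter-Glo. Primary screens used 11-point (MIPE, 0.78 nM-46 µM) or 8-point (NPC, 0.59 nM-46 µM) final concentrations; follow-up screens used 11-point dilutions.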

Test [3] is described as follows: qHTS of pediatric cancer cell lines to identify multiple opportunities for drug repurposing: Primary screen for Rh41 cells (AID 1347108).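 Note: series mostly up to about 46 µM; luminescence drop marks cytotoxic hits; nearly all actives have a fitted effect of over 70% in size.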 Summed up: as §1
A short description of test [4]: qHTS of pediatric cancer cell lines to identify multiple opportunities for drug repurposing: Primary screen for Rh30 cells (AID 1347107). Note: series mostly up to about 46 µM; nearly all actives have a fitted effect of over 75% in size. Summed up: (§2)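 Cells (500-1,000/well) rested 5 h, then received compounds for 48 h; metabolically active cells were measured by CellTiter-Glo luminescence. Final concentrations spanned up to 46 µM (MIPE, 11-point) or 0.59 nM-46 µM (NPC, 8-point) in primary screens, 11-point in follow-ups.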

A short description of test [5]: qHTS of pediatric cancer cell lines to identify multiple opportunities for drug repurposing: Confirmatory screen for SK-N-MC cells (AID 1347111).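 Note: cells exposed to compound for 48 h before the readout; nearly all actives have a fitted effect of over 70% in size.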 Note: potency is the fitted concentration of half-maximal effect. Summed up:
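Seed 500-1,000 cells/well; rest 5 h at 37 degrees C. Pin-transfer compounds, 11-point titration. Incubate 48 h. Add CellTiter-Glo, 15 min RT, read luminescence.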

Test [6] is described as follows: qHTS of pediatric cancer cell lines to identify multiple opportunities for drug repurposing: Confirmatory screen for BT-12 cells (AID 1347112). Note: nearly all actives have a fitted effect of over 55% in size. Summed up:
as §2

A short description of test [7]: qHTS of pediatric cancer cell lines to identify multiple opportunities for drug repurposing: Confirmatory screen for LAN-5 cells (AID 1347113). Note: nearly all actives have a fitted effect of over 65% in size. Note: potency is the fitted concentration of half-maximal effect. Summed up: as §2
Test [8] is described as follows: qHTS of pediatric cancer cell lines to identify multiple opportunities for drug repurposing: Confirmatory screen for DAOY cells (AID 1347114). Note: nearly all actives have a fitted effect of over 65% in size. Note: potency is the fitted concentration of half-maximal effect. A digest of the protocol: (§3)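 Viability measured as metabolically active cells via CellTiter-Glo luminescence following 48 hours of compound exposure, 11-point dilutions in confirmatory testing. 500-1,000 cells/well plated 5 hours before dosing; controls were DMSO and 2.3 µM bortezomib.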

Test [9] in a line: qHTS of pediatric cancer cell lines to identify multiple opportunities for drug repurposing: Confirmatory screen for NB-EBc1 cells (AID 1347115).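 Note: cells exposed to compound for 48 h before the viability read; nearly all actives have a fitted effect of over 45% in size.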 Note: potency is the fitted concentration of half-maximal effect. Summed up: as §2
Test [10] can be described thus: qHTS of pediatric cancer cell lines to identify multiple opportunities for drug repurposing: Confirmatory screen for SJ-GBM2 cells (AID 1347116). Note: nearly all actives have a fitted effect of over 60% in size. Note: potency is the fitted concentration of half-maximal effect. A digest of the protocol:
as §3

Turning to `C[C@@H](CN(C)C)CN1c2ccccc2Sc2ccccc21`, the Potency entry in [1], in test [2] and in test [3] was “inactive” each time.

Consider `C[C@H]1C[C@H]2[C@@H]3CCC4=CC(=O)C=C[C@]4(C)[C@@]3(Cl)[C@@H](O)C[C@]2(C)[C@@]1(O)C(=O)CO`, for which the Potency result in test [1], in test [2], in [4], in test [3], in test [5] and in test [6] was “inactive” in each case. Besides, the Potency entry in test [7], in [8], in test [9] and in test [10] was “inactive” in each case.

For the compound `CN=C(NC#N)Nc1ccc(C2=NNC(=O)CC2C)cc1` (stereo unspecified), the Potency entry in [1], in [2], in test [4] and in test [3] was “inactive” in each case.

For `CC(C)NC[C@@H](O)COc1cccc2ccccc12`, the Potency entry in test [1], in test [2] and in [3] was “inactive” each time.

On to `CC(=O)c1ccc2c(c1)N(CCCN1CCC(CCO)CC1)c1ccccc1S2`, for which the Potency entry in [1], in test [2] and in test [3] was “inactive” each time.

Consider `CN1C(CCl)Nc2cc(Cl)c(S(N)(=O)=O)cc2S1(=O)=O` (stereo unspecified), for which the Potency entry in test [1], in test [2] and in test [3] was “inactive” throughout.

`C[C@]12CC[C@H]3[C@@H](CCC4=CC(=O)CC[C@@]43C)[C@@H]1CC[C@@H]2C(=O)CO`: the Potency result in test [1], in [2] and in [3] was “inactive” each time.

For the compound `NC(CO)(CO)CO`, the Potency entry in test [1], in test [2], in test [4], in test [3], in [6] and in test [8] was “inactive” throughout. Besides, the Potency entry in [9] and in test [10] was “inactive” each time. Moreover, in test [5], the Potency is 8.27 µM (active).

Consider `NCCc1ccn[nH]1`, for which the Potency entry in test [1], in test [2] and in [3] was “inactive” each time.

For the compound `CN1CCN(C(c2ccccc2)c2ccccc2)CC1`, the Potency result in [1], in [2], in test [4] and in test [3] was “inactive” in each case.

For `c1ccc(CNCCNCc2ccccc2)cc1`, the Potency entry in test [1], in [2], in test [4] and in test [3] was “inactive” each time.

In the case of `COCc1c(C(C)C)nc(C(C)C)c(/C=C/[C@@H](O)C[C@@H](O)CC(=O)O)c1-c1ccc(F)cc1`, the Potency is 0.0841 µM (active) in [1]; 2.93 µM (active) in test [5]; 13.1 µM (active) in test [7]; 0.414 µM (active) in [8]; 4.14 µM (active) in test [9]; 2.61 µM (active) in test [10]. Further, the Potency result in [2] and in test [4] was “inactive” throughout.

On to `O=C(CCCN1CCC(O)(c2ccc(Br)cc2)CC1)c1ccc(F)cc1`, for which the Potency result in test [1], in [2], in test [4], in test [3], in test [6] and in test [9] was “inactive” throughout. Besides, the Potency entry in test [10] is “inactive”. Besides, in [5], the Potency was 2.61 µM (active).

Consider `CC1(C)O[C@@H]2C[C@H]3[C@@H]4C[C@H](F)C5=CC(=O)CC[C@]5(C)[C@H]4[C@@H](O)C[C@]3(C)[C@]2(C(=O)CO)O1`, for which the Potency result in [1], in test [2], in [4], in test [3], in test [6] and in test [7] was “inactive” in each case. Besides, the Potency result in test [8], in test [9] and in test [10] was “inactive” throughout.

As to `CN(C)/N=N/c1nc[nH]c1C(N)=O`, the Potency entry in [1], in test [2], in test [4], in test [6] and in [8] was “inactive” in each case. The Potency in test [5] was 9.27 µM (active); in test [9], 18.5 µM (active).

As to `O=C1OC2(c3ccc(O)cc3Oc3cc(O)ccc32)c2ccccc21`, the Potency result in test [1], in test [2] and in test [3] was “inactive” throughout.

For the compound `CCCCCCCCCCCCCCCCCC(=O)OCC(O)CO` (stereo unspecified), the Potency entry in test [1], in [2], in [4] and in [3] was “inactive” throughout.

Turning to `Oc1ccc(O)cc1`, the Potency result in test [1], in test [2], in test [4] and in [10] was “inactive” throughout. Also, the Potency in test [9] is 14.7 µM (active).

With `CN1CCC(=C2c3ccccc3Sc3ccccc32)CC1`, the Potency entry in test [1], in [2] and in test [3] was “inactive” each time.

As to `O=C(O)CCCCC(=O)O`, the Potency result in test [1], in [2], in test [4] and in [3] was “inactive” each time.

`Cc1cc(N)c2cc(NC(=O)Nc3ccc4nc(C)cc(N)c4c3)ccc2n1`: the Potency result in test [1], in test [2] and in [3] was “inactive” each time.

Consider `C[C@]12CCC(=O)C=C1CC[C@H]1[C@@H]3CC[C@](O)(C(=O)CO)[C@@]3(C)C[C@H](O)[C@@]12F`, for which the Potency result in [1], in test [2], in test [4], in [3], in test [7] and in [8] was “inactive” in each case. The Potency result in test [9] and in [10] was “inactive” throughout.

With `N[C@H](Cc1c[nH]c2ccccc12)C(=O)O`, the Potency entry in test [1], in test [2], in test [4] and in [3] was “inactive” each time.

Regarding `CC(=O)[C@H]1CC[C@H]2[C@@H]3C[C@H](C)C4=CC(=O)CC[C@]4(C)[C@H]3[C@@H](O)C[C@]12C`, the Potency result in [1], in test [2], in test [4], in test [3], in test [6] and in test [7] was “inactive” in each case. Besides, the Potency result in test [10] is “inactive”.

Regarding `COc1cccc(CCc2ccccc2OCC(CN(C)C)OC(=O)CCC(=O)O)c1` (stereo unspecified), the Potency entry in test [1], in [2], in [4] and in test [3] was “inactive” in each case.

With `CC(=O)OCC(=O)[C@@]1(O)[C@H](C)C[C@H]2[C@@H]3CCC4=CC(=O)C=C[C@]4(C)[C@@]3(F)[C@@H](O)C[C@@]21C`, the Potency entry in test [1], in [2], in test [4], in test [3] and in test [9] was “inactive” each time. For the same compound, in test [5], the Potency was 29.3 µM (active).

On to `CC(=O)OCC(=O)[C@@]12OC(C)(C)O[C@@H]1C[C@H]1[C@@H]3C[C@H](F)C4=CC(=O)C=C[C@]4(C)[C@@]3(F)[C@@H](O)C[C@@]12C`, for which the Potency entry in test [1], in test [2], in test [4], in test [3], in test [6] and in [7] was “inactive” each time. The Potency result in test [8], in [9] and in test [10] was “inactive” throughout.
